Rows were chosen to be rich in hits. Some 4.1% of all compounds tested hit in one or more screens of this group.
Jurkat NFkB inh: lowers PMA/ionomycin-induced NF-kB signal in Jurkat cells. PMA/ionomycin-induced NF-kB luciferase reporter, luminescence. inhibition, % at 4 µM. hit rate 0.53% among 330,000. AID 435003; in the data active = inhibition above about 50%
697 NFkB inh: inhibitors of the PMA/ionomycin-induced NF-kB reporter in 697 B cells. 697 B-cell NF-kB luciferase reporter, 16 h. hit rate 0.33% among 330,000. inhibition, % at 4 µM; in the data active = inhibition above about 35%
Gli-Sufu antag: antagonists of Gli-Sufu signaling; Sufu-KO-LIGHT fibroblasts, Gli luciferase reporter luminescence; inhibition, % at 5 µM; hit rate 0.74% among 340,000; AID 588413;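 active = inhibition above about 55%, limit read from the data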;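 note: 0% = DMSO-treated cells and 100% = wells with medium but no cells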
KLF5 inh: kruppel-like factor 5 inhibition | hit rate 0.23% among 290,000 | DLD-1 KLF5 promoter-luciferase reporter, luminescence | inhibition, % at 5 µM;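 active = inhibition above a per-plate limit of that plate's mean compound inhibition plus 3 SD, cut at about 60% in these data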;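 note: 0% = DMSO wells and 100% = LY294002 at 200 µM; higher means less KLF5 promoter-driven luciferase light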
aSyn 5UTR inh: 5' untranslated region of α-synuclein, MLPCN primary screen. alpha-synuclein 5'UTR reporter, inhibitor activity. inhibition, % (tested at 7.5 µM). hit rate 0.82% among 300,000. AID 1813; in the data active = inhibition above about 60%;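 note: H4 neuroglioblastoma cells stably carrying SNCA 5'UTR luciferase fusion; 0% = DMSO wells and 100% = positive control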
Mdm2-MdmX inh: disrupts the human Mdm2-MdmX interaction; SaOS-2 split-luciferase Mdm2/MdmX complementation, luminescence; inhibition, % at 8 µM; AID 485346; hit rate 3% among 330,000; O15151+Q00987;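 active = inhibition of at least 50% at 8 µM in the primary screen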
Mdm2 MdmX conf: confirmation of human Mdm2/MdmX interaction inhibitors; inhibition, % at 8 µM; Mdm2-MdmX binding, luminescent assay; hit rate 55% among 10,000; shares compounds with Mdm2-MdmX inh; in the data active = inhibition above about 40%
FLuc counter: full-length luciferase inhibition in Mdm2/MdmX counter-screen. hit rate 77% among 6,200. shares compounds with Mdm2-MdmX inh. inhibition, % at 8 µM. SaOS-2 full-length luciferase counterscreen, luminescence;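 active = mean inhibition at 8 µM reaching about 37%, which flags the compound as non-specific, limit read from the data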;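 note: p53-null SaOS-2 cells with luciferase driven by a doxycycline-inducible promoter; compound on cells about two nights before reading with doxycycline added after day one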
* hit, by the source's call; u = inconclusive; x = not tested or not shown.

SMILES	Jurkat NFkB inh	697 NFkB inh	Gli-Sufu antag	KLF5 inh	aSyn 5UTR inh	Mdm2-MdmX inh	Mdm2 MdmX conf	FLuc counter
CN(C(=O)c1cccc(NC(=O)Cc2ccc(NC(=O)C3CCN(C(=O)CCc4ccccc4)CC3)cc2)c1)C1CC1	x	x	8.0	x	x	x	x	x
Cc1ccc(CNC(=O)COc2ccc(C(=O)c3ccc(F)cc3)cc2)cc1	9.7	12.7	0.1	-11.4	-14.3	51.5*	53.7*	63.9*
CCn1c(=O)c2c(nc(SCC(=O)Nc3ccccc3)n2C)n(C)c1=O	8.3	6.7	-10.4	-37.4	24.7	15.5	x	x
N#Cc1c(-c2ccco2)cc(C2CC2)nc1N	0.4	14.6	-0.3	0.1	28.2	-11.9	x	x
O=c1c2ccccc2[nH]c(=S)n1CCCN1CCN(c2ccccc2)CC1	-19.3	-182.0	16.6	2.4	-7.3	80.1*	43.5*	63.5*
O=C(Nc1ccccc1C(=O)N1CCOCC1)c1ccc(Br)cc1	-0.4	9.3	-5.3	-15.1	0.5	10.3	x	x
O=C(/C=C/c1ccc2ccccc2n1)N1CCN(S(=O)(=O)c2ccc(F)cc2)CC1	4.4	9.8	3.6	9.6	42.5	61.0*	76.1*	35.1
COc1ccc2ccccc2c1/C=N/NC(=O)c1ccc(C)nc1	3.2	-2.0	2.0	-29.2	2.0	-17.9	x	x
O=C(COc1ccc(Br)cc1CNCCc1ccccc1)NCc1ccccc1	-18.7	-8.1	-1.1	-47.4	-16.2	55.7*	29.6	x
COc1ccccc1C1CC(c2cccc(NS(C)(=O)=O)c2)=NN1S(=O)(=O)c1ccccc1 (centres undefined)	3.0	-12.8	2.0	-6.4	23.0	-7.2	x	x
Cc1ccc(C(=O)Nc2nc(=O)[nH]s2)cc1	-30.7	8.6	-7.4	-29.6	-20.9	14.6	x	x
Cc1cc(SCC(=O)Nc2c(C)n(C)n(-c3ccccc3)c2=O)nc2ccccc12	-15.7	-44.8	18.1	3.3	14.9	4.4	x	x
O=[N+]([O-])/C=C/c1c(OCc2ccccc2)ccc2ccccc12	-38.5	-33.6	x	4.8	-4.9	95.4*	100.1*	49.6*
COc1ccc(N2CCN(C(=O)COc3ccc4c(C)c(C)c(=O)oc4c3C)CC2)cc1	1.1	-12.1	13.9	-16.0	10.8	53.3*	20.0	x
CC(=O)c1cccc(CN2CCC(C(=O)Nc3ccc(-c4cccc(C)c4)cc3)CC2)c1	26.0	-27.6	46.5	-43.7	0.3	52.1*	17.6	x
OCC1CCCCN1CCNCc1cn[nH]c1-c1cccc2ccccc12 (centres undefined)	5.7	8.8	4.5	8.2	-22.6	19.3	x	x
Oc1ccccc1/C=N/Nc1nccnc1Cl	20.4	-72.0	56.9*	-57.9	88.4*	70.9*	64.6*	30.8
COC(=O)c1c(NC(=O)c2nc3ccccc3s2)sc2c1CC(C)(C)NC2(C)C	0.3	-12.7	15.6	-28.6	104.2*	97.6*	63.5*	53.4*
CC(=NCCc1c(C)[nH]c2ccc(OCc3ccccc3)cc12)C1=C(O)CC(c2ccccc2)CC1=O (centres undefined)	7.2	-31.9	10.1	-32.6	10.4	28.5	x	x
COc1ccc(OCC(O)CN2C(=O)c3ccccc3C2=O)cc1 (centres undefined)	7.1	9.1	34.2	-23.8	-0.5	-0.8	x	x
O=[N+]([O-])c1ccccc1-c1nc(-c2ccc(Br)o2)no1	-112.7	-172.1	-113.6	-182.7	-265.9	-156.9	x	x
CCOC(=O)c1sc(N(Cc2ccccc2)C(=O)CCl)nc1C	-6.6	7.0	16.5	1.7	-6.1	64.6*	11.0	x
O=C(NC(=S)Nc1ccccc1N1CCOCC1)c1ccc(-c2ccccc2F)o1	-9.4	-11.0	4.4	-38.8	22.1	22.0	x	x
COc1ccc2c(c1)c(=O)oc1c(C)c(OCC(=O)N3CCc4ccccc4C3)ccc12	-5.9	-3.5	21.2	-14.0	10.3	52.7*	13.2	x
O=Nc1c(O)n(Cc2c(Cl)cccc2Cl)c2ccccc12	22.1	-27.3	-18.1	-38.7	-5.1	51.6*	32.8	x
SMILES	Jurkat NFkB inh	697 NFkB inh	Gli-Sufu antag	KLF5 inh	aSyn 5UTR inh	Mdm2-MdmX inh	Mdm2 MdmX conf	FLuc counter
COc1ccc(/C(C)=N/OCC(=O)N=Nc2c(O)[nH]c3ccc(Br)cc23)cc1	-1.7	1.9	0.5	-5.3	8.0	52.6*	-4.7	x
COc1ccc(-c2csc3ncnc(Sc4nnnn4C)c23)cc1	6.6	15.9	-5.6	x	x	68.1*	45.6*	20.8
CCOc1cc(/C=C2/NC(=S)NC2=O)ccc1OCc1ccc([N+](=O)[O-])cc1	1.6	18.8	-13.3	-5.4	61.6*	59.9*	34.8	x
COc1ccc(CC(O)COS(N)(=O)=O)cc1 (centres undefined)	4.3	-0.7	0.4	-22.1	6.1	-22.1	x	x
CCOC(=O)c1sc(NC(=O)CSc2nc(C)cc(C)n2)c(C#N)c1C	-0.8	4.6	-20.4	-13.8	12.9	19.2	x	x
CC(=O)OC(COC1C[C@@H]2CC[C@@]1(C)C2(C)C)C[N+]1(C)CCCCC1 (some centres undefined)	5.3	-6.0	-0.1	-0.9	17.9	14.3	x	x
O=C(NCc1ccco1)C1CC(c2c(Cl)cccc2Cl)=NO1 (centres undefined)	9.9	1.2	-1.6	-13.0	28.9	2.1	x	x
Cn1nnnc1Sc1ncnc2scc(-c3ccc(Cl)cc3)c12	8.4	-55.5	26.4	x	x	100.3*	98.9*	52.2*
Cc1cccc(Cn2c(O)c(N=NC(=S)Nc3ccccc3F)c3ccccc32)c1	1.8	2.3	4.2	-47.6	u	62.7*	41.9*	54.4*
CC[C@H](C)[C@@H](CN[C@H](C)CNC)NCCC(c1ccccc1)c1ccccc1	-7.0	19.3	2.6	-9.9	-43.6	98.9*	93.4*	4.3
CC1CCCC(NCC(O)COC(c2ccc(F)cc2)c2ccc(F)cc2)C1C (centres undefined)	-3.9	-5.7	25.6	-14.3	32.8	97.8*	77.5*	48.8*
CC(=C/c1ccccc1)/C=N/n1c(-c2ccncc2)n[nH]c1=S	5.0	1.4	-7.3	3.5	0.3	73.6*	78.2*	53.2*
COc1ccc(N(CC(=O)NCCc2ccc(Cl)cc2)S(=O)(=O)c2c(C)[nH]c(=O)[nH]c2=O)cc1	0.7	4.4	-4.2	0.5	-7.0	10.4	x	x
Cc1ccc(NC(=S)NNc2ncc(C(F)(F)F)cc2Cl)cc1	10.9	-18.2	18.5	4.4	23.0	15.0	x	x
CCOc1cc(CNCCN2CCOCC2)ccc1OCc1ccccc1Cl	6.3	-5.9	5.7	-0.5	8.1	25.1	x	x
CCN(CC)CCCN1C(=O)C2C(C(=O)Nc3ccc(C(C)C)cc3)C3C=CC2(O3)C1C(=O)NC1CCCCC1 (centres undefined)	-28.7	-6.1	29.1	-3.5	-0.7	-1.1	x	x
CCn1c(-c2ccccc2)c(C(=O)CCl)c2ccccc21	5.0	-64.5	4.0	-20.6	13.6	98.3*	10.3	x
